Compounds with a hit are over-represented: about 5.4% of the library has one in this group of screens.
HSF1 inh = HSF1 inhibition | NIH3T3-HGL HSE-luciferase, MG132-induced, luminescence 8 h; hits give low values | activity change, negative = inhibition, % at 7.5 µM (by protocol) | 300,000 tested, 0.77% active | AID 2098;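 active = more than half of replicate wells show activity change below -50%, luminescence cut by over half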;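 also: luciferase reports HSF-1 transcriptional activity via heat shock element; 0% = median of DMSO wells and -100% = zero luminescence signal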
GAA850 FXN act = activators of GAA850 frataxin (FXN) promoter | HEK293 lucGAA850 FXN promoter luciferase reporter, 24 h; percent of 10 µM SAHA response | activation, % at 6 µM | 360,000 tested, 0.56% active | AID 540364;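 active = activation above the average of all compounds screened plus 3 SD, cutoff fixed separately per campaign, cut at about 7.5% in these data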;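 also: 0% = DMSO wells and 100% = 10 µM SAHA wells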
DAX1 inh = inhibitors of human orphan nuclear receptor DAX1 (NR0B1); P51843; HEK293 Gal4-DAX1 luciferase reporter, luminescence; inhibition, % at 6.75 µM; 340,000 tested, 0.99% active; AID 504766;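 active = inhibition above the mean over all tested compounds plus 3 SD, cut at about 4.2% in these data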;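 also: 0% = DAX1-transfected cells with DMSO and 100% = empty-vector control cells with DMSO; inhibition shows as a rise in luminescence from relieved DAX1 repression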
HSF1 activator = increases HSF-1 driven luciferase reporter signal; NIH3T3-HGL HSF-1 luciferase reporter, MG132, 8 h; 100% = twice DMSO control signal; activation, % at 9 µM; 300,000 tested, 1.7% active; AID 504408;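 active = mean replicate activation of at least 50% with a set share of replicates each reaching 50%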;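 also: 0% = median of the neutral control wells and 100% = twice that signal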
AHR activator = activators of human aryl hydrocarbon receptor | P35869 | AHR-responsive luciferase reporter cells, luminescence | activation, % at 5 µM | 320,000 tested, 2.5% active | AID 2796; in the data active = activation above about 47%;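 also: 0% = vehicle wells and 100% = reference agonist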
AHR act confirm = human AHR activation, confirmation; shares compounds with AHR activator; human cells, AHR-responsive luciferase reporter, luminescence; activation, % at 9 µM; 2,300 tested, 87% active; AID 2845; in the data active = activation above about 49%;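 also: HepG2 hepatoma cells carrying a DRE-driven firefly luciferase reporter; 0% = vehicle wells and 100% = reference agonist wells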
PXR counter = PXR activation, counter-screen for AHR activators | shares compounds with AHR activator | cell-based PXR reporter, luciferase luminescence | activation, % at 11.6 µM | 2,300 tested, 88% active | AID 434939; in the data active = activation above about 11%;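 also: human hepatoma DPX-2 cells expressing full-length human PXR; 0% = DMSO and 100% = reference agonist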
* hit, by the source's call; ? = inconclusive; nt = not tested or not shown.

SMILES	HSF1 inh	GAA850 FXN act	DAX1 inh	HSF1 activator	AHR activator	AHR act confirm	PXR counter
CCC1(c2ccc(Cl)cc2)NC(=S)N(c2ccccc2)N1 (stereo unspecified)	56	3	0	70*	80*	82*	12*
Cc1ccc(NC(=O)c2cnn(-c3ccccc3)c2C)c(C)c1	12	1	2	23	-1	nt	nt
c1ccc2oc(-c3ccc4nc[nH]c4c3)nc2c1	30	2	2	33	97*	147*	14*
COc1ccccc1C1CC(c2cccs2)=Nc2ccccc2S1 (stereo unspecified)	4	7	0	10	102*	93*	55*
COc1ccc(-c2sc3cc(OC)c(OC)cc3c2C#CCO)cc1	nt	0	-1	nt	19	nt	nt
Cc1ccc(S(=O)(=O)NCC(NCc2ccc(F)cc2)c2ccccc2)cc1 (stereo unspecified)	nt	2	-1	nt	nt	nt	nt
NC1=NC(=O)/C(=C/c2ccc(-c3ccc(S(N)(=O)=O)cc3)o2)S1	-9	-2	3	-10	121*	88*	16*
O=C(Nc1ccn(Cc2ccccc2)n1)c1ccc2c(c1)OCO2	24	2	2	21	112*	77*	43*
N=c1n(CCN2CCCCC2)c2ccccc2n1CC(=O)c1cccs1	5	1	1	14	33	nt	nt
Cn1c(C(=O)c2ccccc2)nc2ccccc21	9	2	2	11	7	nt	nt
Cc1cc(Cl)ccc1C(O)c1ncc(-c2cccc3ccccc23)[nH]1 (stereo unspecified)	nt	2	nt	nt	nt	nt	nt
COc1ccccc1-c1nnc(SCC(=O)Nc2c(Cl)cccc2Cl)o1	1	-1	0	7	80*	95*	83*
CCc1cccc(NC(=O)c2cnn(-c3ccccc3)c2C)c1	15	3	4	42	-6	nt	nt
Cc1cc(Cl)cc(C)c1OCC(=O)N1CCN(c2ncccn2)CC1	nt	1	0	nt	0	nt	nt
CCN(CC)C(=O)Cn1cc(C(=O)C(=O)N2CCc3ccccc32)c2ccccc21	4	-2	0	6	98*	89*	243*
Cc1ccc(S(=O)(=O)N2CCOCC2)cc1C(=O)N1CCN(S(=O)(=O)c2ccccc2F)CC1	nt	-1	0	nt	nt	nt	nt
C=CCn1c(C)cc(C(=O)CSc2nc3ccccc3[nH]2)c1C	-22	-6	-4	-29	-9	nt	nt
CSc1ncccc1C(=O)OCC(=O)Nc1ccc(N2CCOCC2)cc1	nt	0	0	nt	0	nt	nt
CCOC(=O)CSc1c(-c2cccs2)[nH]c2ccccc12	-5	1	0	15	23	nt	nt
O=C(Nc1cccnc1)Nc1ccc2c(c1)OCO2	-2	2	1	1	85*	91*	16*
CCCn1c(CNc2ccc(Br)cc2)nc2ccccc21	19	4	-1	19	101*	93*	51*
Cc1ccc2cc3c(NC(=O)c4cccnc4)nn(C)c3nc2c1	5	-1	-1	14	114*	93*	14*
Cc1nc(NC2=NCN(CCCN3CCOCC3)CN2)nc2c(C)cccc12	nt	1	0	nt	125*	74*	nt
COc1ccc(O)c(/C=C(\C#N)C(=O)Nc2ccccn2)c1	6	5	4	39	nt	nt	nt
CCn1cnc2cc(NCc3nc4ccccc4n3C)ccc21	-40	2	0	-50	93*	65*	83*
SMILES	HSF1 inh	GAA850 FXN act	DAX1 inh	HSF1 activator	AHR activator	AHR act confirm	PXR counter
O=C(CN(Cc1ccccc1)C(=O)CCC(=O)Nc1nccs1)NCc1ccc(F)cc1	-4	-2	1	8	1	nt	nt
COc1ccccc1N(CC(=O)NCCSCc1ccco1)S(=O)(=O)c1ccccc1	14	-1	0	-1	-1	nt	nt
Cc1ccc(C(=O)N2CCN(c3ccccn3)CC2)cc1Cl	1	2	-2	13	8	nt	nt
O=C(CSc1n[nH]c(-c2ccccc2F)n1)Nc1cc(F)ccc1F	nt	0	0	nt	6	nt	nt
CC(=O)/C(N=Nc1ccc2c(c1)OCO2)=C(\C)O	-15	4	2	-32	112*	95*	9
c1cnc2c(OCc3nc4ccccc4[nH]3)cccc2c1	27	6	2	68*	110*	149*	110*
COc1cccc(N=c2oc3ccccc3cc2-c2nc3ccccc3[nH]2)c1	25	-2	1	71*	92*	132*	23*
CC(C)CCNC(=O)C1CCC(CNc2c(N3CCCC3)c(=O)c2=O)CC1 (stereo unspecified)	-11	1	0	-6	0	nt	nt
O=C(CCc1ccccc1)c1ccc2c(c1)OCCCO2	27	2	3	?	5	nt	nt
Cc1cc(C(=O)Nc2ccc(Cl)cc2)on1	11	2	1	18	23	nt	nt
CS(=O)(=O)Nc1cccc(C(=O)OCCCOc2ccc(F)cc2)c1	1	1	1	-7	1	nt	nt
COc1cc(/C=N/NC(=O)c2ccc3c(c2)OCO3)ccc1O	4	2	0	4	nt	nt	nt
Cc1csc(NC(=O)c2oc3ccccc3c2C)n1	4	2	2	-19	83*	136*	27*
CCc1ccc(NC(=O)c2ccc3nc(N)sc3c2)cc1	9	2	1	24	99*	51*	18*
CN1CCN(c2nc(-c3ccc(Br)cc3)nnc2-c2ccccc2)CC1	8	2	0	-5	132*	90*	49*
CCOc1cc(C(=O)N[C@@H](C)C(=O)N2CCC3(CC2)NCCc2[nH]cnc23)cc(OCC)c1OCC	-32	0	0	-48	1	nt	nt
CCOC(=O)C1CCN(C(=O)Nc2ccc(OC(F)(F)F)cc2)CC1	-5	2	1	3	2	nt	nt
CC(=O)N1CCc2c(sc(NC(=O)C3CC3)c2-c2nc3ccccc3s2)C1	0	2	1	-2	106*	100*	28*
Cc1cc(C)n(-c2cc(N3CCN(C(=O)c4ccccc4C)CC3)ccc2[N+](=O)[O-])n1	-8	0	-1	-4	1	nt	nt
Cc1cccc(NC(=O)CSc2nc3sc(C)cc3c(=O)n2C)c1	nt	1	0	nt	nt	nt	nt
Cc1nnc(SCC(=O)N2CCN(C(=O)c3ccco3)CC2)n1-c1ccccc1	-3	3	1	-9	0	nt	nt
COc1ccccc1NC1=C(Cl)C(=O)N(c2ccccc2)C1=O	-7	2	-1	-1	-6	nt	nt
Cc1ccc(-c2csc(-c3ccncc3)n2)cc1	14	3	1	20	80*	96*	8
Cc1ccc(NC(=S)Nc2cccc3ccccc23)cc1F	-55*	3	1	-62	84*	75*	112*
COc1ccccc1-c1sc2cc3c(cc2c1C#CC1(O)CCCCC1)OCO3	nt	0	1	nt	103*	101*	314*

Screening data: PubChem BioAssay, several laboratories
